Measurements from PubChem BioAssay AID1259416 (Broad Institute, 2018).
“And” between values parts separate entries of the source, which are not always exact repeats. Identical values can stand only once. Among all 69,000 compounds or so, about 2,600 (3.8%) were called active. No stated cut-off is given here; in the data, active means activity change below about -70% (passing the limit was not always enough); inconclusive means no clear call, values can overlap the other calls. What follows is part of a selection rich in actives, with near analogues and random picks from the rest.

Test: T. gondii growth inhibition with IFN-gamma, primary screen, cell-based (AID 1259416);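 further: host cells are HeLa cells infected with Toxoplasma gondii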
Conditions: Toxoplasma gondii growth in IFN-gamma-treated host cells; active compounds read low; concentration not given here

SMILES	activity change, negative = inhibition
O=C(c1cccc(Cl)c1)N1CCC2(CC1)Nc1cc(F)ccc1-n1cccc12	50.9% (inactive)
COCCN1CC2(CCOCC2)c2cc(NC(=O)C3CCC3)ccc21	-48.6% (inactive)
Cc1ccc(C2(O)CCN(C(=O)c3noc(C)c3CO)CC2)nc1	-2.58% (inactive)
C[C@@H]1CN([C@H](C)CO)C(=O)c2cc(NS(=O)(=O)c3cccs3)ccc2O[C@@H](C)CCCCO[C@@H]1CN(C)C(=O)c1ccncc1	14.1% (inactive)
O=C1NCC(CN2CCOc3c(O)cc(-c4csc5ccccc45)cc3C2)O1 (stereo not drawn)	-76.2% (active)
O=S(=O)(c1ccccc1)N1CC2CN(Cc3ccc(O)cc3)CC2C1 (stereo not drawn)	-5.71% (inactive)
Cc1nc(Nc2ccc(Cl)cc2)sc1C(=O)c1ccncc1	0.796% (inactive)
CN(n1cnc2ccccc2c1=O)S(=O)(=O)c1cc(Cl)sc1Cl	-76.6% (active)
Cc1nn(C)c(C)c1CCC(=O)NCc1ccccc1-n1ccnc1C	-6.3% (inactive)
Cn1nc(C2CCN(c3cnccn3)CC2)n(-c2ccccc2)c1=O	2.02% (inactive)
C[C@@H]1CN([C@H](C)CO)C(=O)c2cc(NS(=O)(=O)c3ccccc3)ccc2O[C@@H](C)CCCCO[C@H]1CN(C)C(=O)C1CCCCC1	-116% (active)
Cc1nc([C@@H]2C[C@H]3CCN(Cc4sccc4C)C[C@@H]3O2)no1	95.8% (inactive)
CN(C)c1ncccc1CNC(=O)c1cnc2c(c1)nnn2C	2.4% (inactive)
CS(=O)(=O)N1CCCC1c1cccc(Nc2nccs2)n1 (stereo not drawn)	-21.8% (inactive)
COc1ccccc1CCC(=O)N1CCC2(CC1)Nc1cccnc1NC2=NC(C)(C)C	74.7% (inactive)
O=C(CC1COCCN1)NCCC(c1ccccc1)c1ccccc1 (stereo not drawn)	-9.21% (inactive)
Cc1cc(C(=O)N2CCCC(N(C)C)CC2)sc1C (stereo not drawn)	8.26% (inactive)
CCCNS(=O)(=O)c1ccc(CCC(=O)N2CCCC2)cc1	-8.43% (inactive)
O=C(c1ccc(F)cc1)N1CCc2c([nH]c3ccccc23)C1c1ccccc1 (stereo not drawn)	63% (inactive)
C[C@H]1CN([C@@H](C)CO)C(=O)c2ccccc2-c2ccccc2CO[C@H]1CN(C)S(=O)(=O)c1cccc(C#N)c1	5.72% (inactive)
CCOc1ccc(C2c3[nH]c4ccccc4c3CCN2C(=O)C2CC2)cc1 (stereo not drawn)	-34.9% (inactive)
COCCC(=O)N1CCN(CC2CC2)c2nc(C)ccc2C1	-15.5% (inactive)
O=C1CCCN1CC1CN(Cc2ccccn2)Cc2nccn2C1 (stereo not drawn)	-70.8% (active)
CN(Cc1ccn[nH]1)C(=O)c1coc(COc2cccc(F)c2F)n1	6.91% (inactive)
Cc1ccc2[nH]c3c(c2c1)CCNC31C(=O)N(C)c2ccc(Br)cc21 (stereo not drawn)	1.48% (inactive)
CNC1(c2nnnn2CCOC(=O)Nc2ccc(Cl)cc2)CCCC1	93.6% (inactive)
O=C(c1ccoc1)N1CCCn2c(nc(CN3CCCC3)cc2=O)C1	-0.164% (inactive)

SMILES	activity change, negative = inhibition
CN1C[C@@H]2C3(CCN(C(=O)Nc4ccccc4)CC3)CC[C@@]2(C(=O)N2CCCC2)C1	6.69% (inactive)
CC[C@]1(O)CC2CN(CCc3c([nH]c4ccccc34)[C@@](C(=O)OC)(c3cc4c(cc3OC)N(C=O)[C@H]3[C@@](O)(C(=O)OC)[C@H](OC(C)=O)[C@]5(CC)C=CCN6CC[C@]43[C@@H]65)C2)C1 (stereo partly drawn)	-82.9% (active) and -87.1% (active)
COc1ccc2c(C3C(=O)c4ccccc4C3=O)nccc2c1	-108% (active)
Cc1nc(C)n(C(=O)N2CCOCC2)n1	-8.09% (inactive)
COc1ccc(-c2nc3c(s2)CN(S(=O)(=O)c2cccc(Cl)c2C)CC3)cc1	-94.8% (active)
c1cnc2c(-c3cc(N4CCOCC4)ncn3)cccc2c1	12.9% (inactive)
C=CC(=O)Nc1ccc2c(c1)CCC(=O)N2CC	-3.01% (inactive)
Cc1ccc(C(=O)NC(=S)Nc2cccc(NC(=O)c3ccccc3)c2)cc1C	-63.6% (inactive)
Cc1cccnc1N1C[C@H]2CN(c3cnn(C)c3)C(=O)[C@@H]2C1	-73.4% (active)
CC(C)CNC(=O)c1ccc2c(c1)C(c1ncn(C(C)C)n1)CN2C(=O)c1ccccc1 (stereo not drawn)	-46.3% (inactive)
COCC(=O)Nc1ccc(-c2nc(Cn3nc(C)cc3C)c(C)o2)cc1	-41.3% (inactive)
O=C(Cn1ncc2ccccc2c1=O)NCc1cc(Cl)c2c(c1)OCCCO2	23% (inactive)
O[C@@H]1CNCC[C@H]1CNCc1cccc(Oc2cccc(C(F)(F)F)c2)c1	-100% (active)
Cc1nn(C)cc1-c1c(-c2ccccc2)ncn1CCNC(=O)c1ccncc1	-3.05% (inactive)
COCC#Cc1ccc([C@@H]2[C@@H](CO)N3CCCCN(C(=O)NC4CCCC4)C[C@H]23)cc1	-18.5% (inactive)
Cc1ccn(CC(=O)N2CCN3CCNC(=O)C3C2)n1 (stereo not drawn)	-2.78% (inactive)
CC(=O)N1CCC(c2cc3c(ncn3C(C)C)c(-c3ccccc3)n2)CC1	-106% (active)
Cc1ccc(-c2nnn(CC(=O)N(CC(=O)NC(C)(C)C)c3ccc(C(C)C)cc3)n2)o1	-40.3% (inactive)
C=CCNC(=O)c1c(O)c2cccnc2n(-c2cccc(F)c2)c1=O	-76.4% (active)
O=C(Oc1ccc(Cl)cc1)c1snnc1-c1ccccc1	-78% (active)
COc1ccc(C)cc1NC(=O)C(=O)NCCc1sc(-c2ccc(F)cc2)nc1C	0.139% (inactive)
CN1C(=O)c2cc(NC(=O)C3CCOCC3)ccc2OC[C@@H]2O[C@H](CC(=O)NCc3ccccc3F)CC[C@H]21	11.5% (inactive)
O=C1CC(c2cccnc2)c2cnn(CC3CC3)c2N1 (stereo not drawn)	6.49% (inactive)
CCCCCc1ccc(C#Cc2ccc(OC(F)F)cc2)cc1	5.21% (inactive)
CNC[C@@H]1OCCCC[C@H](C)Oc2ccc(NS(=O)(=O)c3ccc(F)cc3)cc2C(=O)N([C@@H](C)CO)C[C@@H]1C	41.1% (inactive)
O=C(c1nc2sccn2c1CN1CCC(c2ccccc2Cl)C1)N1CCCCC1 (stereo not drawn)	1.45% (inactive)
